Laboratory results taken from PubChem BioAssay (NCI).
Compounds without any hit were thinned out: in the full panel of roughly 79,000, 15% have a hit. Values without a mark were called inactive. Calls of active or inactive are those of the source. No stated cut-off is given here; in the data, active means growth inhibition above about 70%; inactive means the rest.

Test: NCI Yeast Anticancer Drug Screen. Data for the sgs1 mgt1 strain (AID 161);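 further: 0% = growth of cultures given vehicle only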
Details: S. cerevisiae sgs1 mgt1 strain, at 5.0 µM (retest, dose inferred, filed as 0.5), active compounds read high
Procedure, shortened: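 Growth of a repair-deficient yeast mutant was monitored after compound treatment and expressed as inhibition relative to vehicle-treated cultures.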

| SMILES | growth inhibition |
| --- | --- |
| N#Cc1c(SCc2ccc(Cl)cc2)nsc1Nc1ccc(Cl)cc1 | 91% (active) |
| CC(CO)(Nc1ccc([N+](=O)[O-])cc1[N+](=O)[O-])C(=O)O (stereo not given) | 10% |
| O=[N+]([O-])/C(C(Cl)=C(Cl)Cl)=C(/Nc1ccccc1)Sc1ccccc1 | 64% |
| CC(SCc1ccccc1)C(=O)O (stereo not given) | -6% |
| O=C1C2(Cl)C(Cl)=C(Cl)C1(Cl)C1(Cl)C(Cl)=C(Cl)C(=O)C21Cl (stereo not given) | 45% |
| O=C(CNC(=O)c1ccccc1)Oc1c(Cl)c(Cl)c(Cl)c(Cl)c1Cl | 38% |
| CN(C)c1nc(NNS(=O)(=O)c2ccc(N)cc2)nc(N(C)C)n1 | 1% |
| CC1(C(Cl)(Cl)Cl)C=CC(O)(C#CC2(O)C=CC(C)(C(Cl)(Cl)Cl)C=C2)C=C1 (stereo not given) | 81% (active) |
| COCCN1C(=O)C2c3[nH]c4ccccc4c3C3CCC(C(C)(C)C)CC3C2C1=O (stereo not given) | -7% |
| Cc1nc(N)sc1N=Nc1cccc(Cl)c1Cl | 3% |
| ClC1=C(Cl)C2c3ccccc3C1c1ccccc12 | 0% |
| C=C/C=C/CC=C | -62% |
| C/C(=N\NC(=S)NCc1ccccc1)c1nccnc1C | 35% |
| COC(=O)c1cc(OC)c(OC)c(OC)c1 | 2% |
| Nc1nc2c(ccc3ccccc32)s1 | 6% |
| N=C(N)c1ccc(N=Nc2cc(/C=C/c3ccccc3)ccc2O)cc1 | 24% |
| O=C1NC(=O)N(c2ccc([N+](=O)[O-])cc2)C1=O | 3% |
| O=C(Nc1cc(Cl)cc(Cl)c1)OCCCl | 36% |
| Cc1[nH]nc(-c2ccon2)c1N=O | 16% |
| O=C(O)CCC(=O)c1ccc(C2CCCC2)c2ccccc12 | 3% |

| SMILES | growth inhibition |
| --- | --- |
| CC12CC(Br)(Br)C(=O)C3C1CCCC32 | 37% |
| O=[N+]([O-])c1ccc(NSc2ccccc2)cc1 | 5% |
| CCC1CCC(CC)C1=O (stereo not given) | 0% |
| Cc1cc(C(C)(CC(C)C)c2ccc(O)c(C)c2)ccc1O | 97% (active) |
| N#CC1C(=O)SC2c3ccccc3C(=O)c3ccccc3C12 (stereo not given) | -6% |
| COc1ccc(C2C3=C(CCCC3=O)Oc3cc4c(cc32)OCO4)cc1 (stereo not given) | -6% |
| CCC(c1cccc(O)c1)C(CC)c1cccc(O)c1 (stereo not given) | 51% |
| CCCCCCCCCCCC1C(C#N)C(=O)NC(=O)C1C#N (stereo not given) | 87% (active) |
| O=C(NNC(=O)c1cccc(C(=O)NNC(=O)c2ccc(Cl)c(Cl)c2)n1)c1ccc(Cl)c(Cl)c1 | 47% |
| CCOC(=O)CCC(NC(=O)c1ccc(NC(OC)c2nc3cc(C(F)(F)F)ccc3nc2-c2ccccc2)cc1)C(=O)OCC (stereo not given) | 90% (active) |
| CCOC(=O)c1c(C)[nH]c(CO)c1C | 2% |
| S=C(NC(=S)Nc1ccc(Cl)cc1)Nc1ccc(Cl)cc1 | 5% |
| O=S(=O)(c1ccc(OCC(O)COc2ccc(S(=O)(=O)c3ccc(OCC4CO4)cc3)cc2)cc1)c1ccc(OCC2CO2)cc1 (stereo not given) | 0% |
| C=C(C)C(=O)OC1CC2=CC(CC3(C)OC3C3OC(=O)C(=C)C13)OC2=O (stereo not given) | 4% |
| c1ccc2c(c1)C[n+]1ccc3ccccc3c1-c1c3ccccc3cc[n+]1C2 | 11% |
| CCN(CC)CCOC(=O)Cc1cccc2c(=O)cc(-c3cccs3)oc12 | 14% |
| C=C1C(=O)OC2C/C(C)=C/CC/C(C)=C/CCC3(COC(C)=O)OC3CC12 (stereo not given) | 10% |
| CN1C=CC(C(O)(c2ccccc2)c2ccccc2)CC1 (stereo not given) | 2% |
| OCc1cccc2c1Oc1ccccc1S2 | 1% |
| COC(=O)c1[nH]c(=O)c(C#N)c(C(=O)OC)c1C(=O)c1ccc(Cl)c(Cl)c1 | 23% |

Same assay, conditions: S. cerevisiae sgs1 mgt1 strain, at 50.0 µM (retest, dose inferred, filed as 5.0), active compounds read high

| SMILES | growth inhibition |
| --- | --- |
| N#Cc1c(SCc2ccc(Cl)cc2)nsc1Nc1ccc(Cl)cc1 | 98% (active) |
| CC(CO)(Nc1ccc([N+](=O)[O-])cc1[N+](=O)[O-])C(=O)O (stereo not given) | -22% |
| O=[N+]([O-])/C(C(Cl)=C(Cl)Cl)=C(/Nc1ccccc1)Sc1ccccc1 | 99% (active) |
| CC(SCc1ccccc1)C(=O)O (stereo not given) | 3% |
| O=C1C2(Cl)C(Cl)=C(Cl)C1(Cl)C1(Cl)C(Cl)=C(Cl)C(=O)C21Cl (stereo not given) | 92% (active) |
| O=C(CNC(=O)c1ccccc1)Oc1c(Cl)c(Cl)c(Cl)c(Cl)c1Cl | 89% (active) |
| CN(C)c1nc(NNS(=O)(=O)c2ccc(N)cc2)nc(N(C)C)n1 | -72% |
| CC1(C(Cl)(Cl)Cl)C=CC(O)(C#CC2(O)C=CC(C)(C(Cl)(Cl)Cl)C=C2)C=C1 (stereo not given) | -7% |
| COCCN1C(=O)C2c3[nH]c4ccccc4c3C3CCC(C(C)(C)C)CC3C2C1=O (stereo not given) | 98% (active) |
| Cc1nc(N)sc1N=Nc1cccc(Cl)c1Cl | 70% (active) |
| ClC1=C(Cl)C2c3ccccc3C1c1ccccc12 | 97% (active) |
| C=C/C=C/CC=C | -38% |
| C/C(=N\NC(=S)NCc1ccccc1)c1nccnc1C | 99% (active) |
| COC(=O)c1cc(OC)c(OC)c(OC)c1 | 29% |
| Nc1nc2c(ccc3ccccc32)s1 | 54% |
| N=C(N)c1ccc(N=Nc2cc(/C=C/c3ccccc3)ccc2O)cc1 | 98% (active) |
| O=C1NC(=O)N(c2ccc([N+](=O)[O-])cc2)C1=O | 6% |
| O=C(Nc1cc(Cl)cc(Cl)c1)OCCCl | 84% (active) |
| Cc1[nH]nc(-c2ccon2)c1N=O | 80% (active) |
| O=C(O)CCC(=O)c1ccc(C2CCCC2)c2ccccc12 | 34% |

| SMILES | growth inhibition |
| --- | --- |
| CC12CC(Br)(Br)C(=O)C3C1CCCC32 | -38% |
| O=[N+]([O-])c1ccc(NSc2ccccc2)cc1 | 97% (active) |
| CCC1CCC(CC)C1=O (stereo not given) | 3% |
| Cc1cc(C(C)(CC(C)C)c2ccc(O)c(C)c2)ccc1O | 98% (active) |
| N#CC1C(=O)SC2c3ccccc3C(=O)c3ccccc3C12 (stereo not given) | 5% |
| COc1ccc(C2C3=C(CCCC3=O)Oc3cc4c(cc32)OCO4)cc1 (stereo not given) | 64% |
| CCC(c1cccc(O)c1)C(CC)c1cccc(O)c1 (stereo not given) | 76% (active) |
| CCCCCCCCCCCC1C(C#N)C(=O)NC(=O)C1C#N (stereo not given) | 92% (active) |
| O=C(NNC(=O)c1cccc(C(=O)NNC(=O)c2ccc(Cl)c(Cl)c2)n1)c1ccc(Cl)c(Cl)c1 | 62% |
| CCOC(=O)CCC(NC(=O)c1ccc(NC(OC)c2nc3cc(C(F)(F)F)ccc3nc2-c2ccccc2)cc1)C(=O)OCC (stereo not given) | 90% (active) |
| CCOC(=O)c1c(C)[nH]c(CO)c1C | 24% |
| S=C(NC(=S)Nc1ccc(Cl)cc1)Nc1ccc(Cl)cc1 | 8% |
| O=S(=O)(c1ccc(OCC(O)COc2ccc(S(=O)(=O)c3ccc(OCC4CO4)cc3)cc2)cc1)c1ccc(OCC2CO2)cc1 (stereo not given) | 19% |
| C=C(C)C(=O)OC1CC2=CC(CC3(C)OC3C3OC(=O)C(=C)C13)OC2=O (stereo not given) | 35% |
| c1ccc2c(c1)C[n+]1ccc3ccccc3c1-c1c3ccccc3cc[n+]1C2 | 40% |
| CCN(CC)CCOC(=O)Cc1cccc2c(=O)cc(-c3cccs3)oc12 | 18% |
| C=C1C(=O)OC2C/C(C)=C/CC/C(C)=C/CCC3(COC(C)=O)OC3CC12 (stereo not given) | 97% (active) |
| CN1C=CC(C(O)(c2ccccc2)c2ccccc2)CC1 (stereo not given) | 0% |
| OCc1cccc2c1Oc1ccccc1S2 | 66% |
| COC(=O)c1[nH]c(=O)c(C#N)c(C(=O)OC)c1C(=O)c1ccc(Cl)c(Cl)c1 | 72% (active) |
